Results from article PMC12136788.
Positions count from the first letter of the chain named. Whole data set: some 5,800 sequences, median “enrichment r” near 0.68, cut for the highest 2% near 11. This excerpt belongs to a sample that is enriched for the highest values.

T1: UNK ZnF1-6 (called full-length) (human, UniProt Q9C0B0 30-357)
T1 sequence: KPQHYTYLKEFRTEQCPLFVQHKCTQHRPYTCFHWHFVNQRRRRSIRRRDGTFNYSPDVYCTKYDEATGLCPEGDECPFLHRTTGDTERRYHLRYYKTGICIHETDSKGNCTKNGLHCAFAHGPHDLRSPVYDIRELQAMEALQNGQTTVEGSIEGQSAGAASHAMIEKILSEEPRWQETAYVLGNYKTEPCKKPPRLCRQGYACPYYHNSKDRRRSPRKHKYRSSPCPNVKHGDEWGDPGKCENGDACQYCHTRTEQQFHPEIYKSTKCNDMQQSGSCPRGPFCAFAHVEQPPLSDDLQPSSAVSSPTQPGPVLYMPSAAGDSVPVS

B1: chr3:23980279:23980388:+|3pUTR|ENSG00000174738|unk|FALSE|unique (ssRNA)
RNA: GGGAGUUCUACAGUCCGACGAUCUUUUUCUUUUCCAAUAUAAAGUUUGCUGAAUGUACAAGAAGAGUUUAUCACUUAGGAUAUAGAAUUUUUUUAGGGGUUGGGGGAGGGGAUCUGUUAGGAAACUGUUACCUAUAAACAAAGCAACAGAGGAUUGAGCAUCA
B2: chr1:6525536:6525637:-|3pUTR|ENSG00000162408|msi1|total|mutant (ssRNA)
RNA: GGGAGUUCUACAGUCCGACGAUCACAGUUUGUGUGCCAUUAAAACAGAGAUUCCUCAGAAAGUUCUUCAGGGACCUGGUUAUCCGAAUCAGGAUAAAAAUAAGGAAACUGGGGCCAUUACAAUGUACCGAGAAGGAAGGAAGACAACAGAGGAUUGAGCAUCA
B3: chr1:85021069:85021276:-|CDS|ENSG00000055732|control|control|control (ssRNA)
RNA: GGGAGUUCUACAGUCCGACGAUCGAUAUGUUUGCCACGUUUGCAAAAAUGCAGCAAAAAAGUUACUUAGUCUGGCUGUUUAGUAGAAUUUACCUCUACUCAUUCAUCAGCCUCUUUAUAUAUAUGAUUUUAAGUCUUUUCAUUCAACAGAGGAUUGAGCAUCA
B4: chr1:42176760:42176861:-|3pUTR|ENSG00000198815|msi1|FALSE|bound_elsewhere (ssRNA)
RNA: GGGAGUUCUACAGUCCGACGAUCGUCGCUCAGAUGUCCUUUGAAGUGGGAGGGAAUCAAUCCGGGGAUAAUUUCAAAUGGAAUAGAGUAUUUUGAUAUUGUUCAUUCAGAGGGUGAUGUGUACAUAUCUAUAUUGUAUAUAUGCAACAGAGGAUUGAGCAUCA
B5: chr8:108778973:108784180:-|three_prime_utr|ENSG00000164841|control|control|control (ssRNA)
RNA: GGGAGUUCUACAGUCCGACGAUCAAGUUUAUUUCACAAACCAACAGCCAGUAAGUGUUUUUGUUCUCUAUGUGUCUUCUAUUUAGAAGAAAAGCCAUGUAAGAUGUAUAAGAAACCACAACCAGCCACACCUAUCCUUCUGAACAACAGAGGAUUGAGCAUCA
B6: ENSG00000072803:stop:overlap|stop_codon|ENSG00000072803|stop_codon|NA|stop_codon (ssRNA)
RNA: GGGAGUUCUACAGUCCGACGAUCCUGGAUACAGUAAACGGAAAGAAUCUUGGAAGAUGCUUGACUGCUGUCUUUUCUCAGACUAGUCUGAAAGGGAAAACCCCCAUUCAUUCUGGAUUGGUGGAUCUGAAGUACAAAAUAUUUCAACAGAGGAUUGAGCAUCA
B7: chrX:47571900:47572933:-|three_prime_utr|ENSG00000008056|control|control|control (ssRNA)
RNA: GGGAGUUCUACAGUCCGACGAUCAAACCUGACUCCUCCUGGCCCUAAAUCCGGUUCUCACAUGUGGAAUCCCCAAGUCCUUUUAGAACCCCACUCGUGGUCACUUCAGGAUCUACUUCUGUUUUAGAACCUCCACAUUCCUGACAACAGAGGAUUGAGCAUCA
B8: chr1:161190761:161190881:-|3pUTR|ENSG00000158859|msi1|FALSE|unique (ssRNA)
RNA: GGGAGUUCUACAGUCCGACGAUCUGCGGGUCACAGGAGGGAGGGGGAAGGCAGGGAGGGCCUGGGCCCCAGUUGUAUUUAUUUAGUAUUUAUUCACUUUUAUUUAGCACCAGGGAAGGGGACAAGGACUAGGGUCCUGGGGAACAACAGAGGAUUGAGCAUCA
B9: ENSG00000181035:stop:overlap|stop_codon|ENSG00000181035|stop_codon|NA|stop_codon (ssRNA)
RNA: GGGAGUUCUACAGUCCGACGAUCUGGGCAUCAGCUUCACCACCUUCGACCUCAUGCAGAUCCUGCUGCGGCACCUGCAGAGCUAGGGGACCCUGAGCUGCUCUCAGGACGGUGGACCGGUGACCCCUUUGUAUUCUGGGCCCACAACAGAGGAUUGAGCAUCA
B10: chr15:93024873:93024975:+|3pUTR|ENSG00000173575|unk|total|mutant (ssRNA)
RNA: GGGAGUUCUACAGUCCGACGAUCGGUCCAGCUCUGAUUCGGGUCACCACUCCUGCACUUUGGCACCCCAUCCCAUUCCAGCCCCGUUCUGGCCUCCCACUUUGACGGGCACUUGGAGGAGGAGCUGACUGUGUGUGUACCAGCCAACAGAGGAUUGAGCAUCA
B11: chr19:18196783:18197469:-|three_prime_utr|ENSG00000105649|control|control|control (ssRNA)
RNA: GGGAGUUCUACAGUCCGACGAUCACUACCCGGGCCUGACCCGGCCCCUACCAGCCACGGGCACAAGACCCCUGCUCCUGACUUAGCCCGUCACCCUUAUUUAUUAUUGUAGCUAUUUAUUUAUUUAUUGAAGAUGUCCCCCAGCAACAGAGGAUUGAGCAUCA
B12: chr8:37861146:37861251:-|3pUTR|ENSG00000156675|unk|FALSE|unique (ssRNA)
RNA: GGGAGUUCUACAGUCCGACGAUCCUGUGCAGAGCAAGAAGAUGAUACUUAUUUUUGAAUUUGUAUUUUUAAAACUAGAUUUAUAGACUUUUUUUUUUUUUAACUAGGGCACUUGCUUCCUUCUUAGCUAAAAGCACCAGCUGACAACAGAGGAUUGAGCAUCA
B13: chr1:161190761:161190881:-|3pUTR|ENSG00000158859|msi1|total|mutant (ssRNA)
RNA: B8 RNA with U83C, A84C, U104C, A105C, U129C, A130C
B14: chr5:180576808:180576909:+|3pUTR|ENSG00000113300|unk|total|mutant (ssRNA)
RNA: GGGAGUUCUACAGUCCGACGAUCUAUUUUCCGUGUCCUAAAUAAUUUUCAAUAAUCUAUAAUCCCUAAAAUGCAAUAAAAACCCGUAUGUUUUCACGGUGUAUAUUUUUUUUCAAAAAUUCUGUAACAAAUAUAUUUAAUGUGCAACAGAGGAUUGAGCAUCA
B15: chr7:80742902:80743013:-|3pUTR|ENSG00000075223|msi1_unk|total|mutant (ssRNA)
RNA: GGGAGUUCUACAGUCCGACGAUCUCAGAGUCACAGUUCCCUUUAUUUCACAUAAGCCCAAACUGACCGACAGUAACGGUGUUCCGUUUUAUACUAUAUUUGUGCUAUUUAAUUCUUUCUAUUUUCACAAUUAUUAAAUUGUGUCAACAGAGGAUUGAGCAUCA
B16: chr5:180576808:180576909:+|3pUTR|ENSG00000113300|unk|FALSE|unique (ssRNA)
RNA: B14 RNA with C83U, C84A
B17: chr7:20412070:20412171:+|3pUTR|ENSG00000105855|msi1|total|mutant (ssRNA)
RNA: GGGAGUUCUACAGUCCGACGAUCCUUUUUUUUUAUAAUAAACUUCCAAGAUUUGCUGUCUUCCAGCACUUGAGUUAAAGUACCCGAUACUGCAUUUUGAUGAAGACUAACCCCAUCUCAUAUUCUACCCUAAAGAGAACUGAACAACAGAGGAUUGAGCAUCA
B18: chr4:87473334:87473774:-|three_prime_utr|ENSG00000152583|control|control|control (ssRNA)
RNA: GGGAGUUCUACAGUCCGACGAUCCUUUCCAGCAUCCUCCUCUGUUCUAACCACUUCAGAAAUAUAUGCAGCUGUGAUACUUGUAGAUUUAUAUUUAGCAAAAUGUUAGCAUGUAUGACAAGACAAUGAGAGUAAUUGCUUGACCAACAGAGGAUUGAGCAUCA
B19: chr19:39539560:39539696:-|CDS|ENSG00000176396|unk|FALSE|unique (ssRNA)
RNA: GGGAGUUCUACAGUCCGACGAUCCGGGAACGGAGGCCUGGCUGCGUUGCCCUAUCUCCGUCUCCGCCACCCACUUAGCGUUUUAGGCAUCAAUUACCAGCAGUUUCUCCGCCACUAUCUGGAAAAUUACCCGAUUGCUCCCGGCAACAGAGGAUUGAGCAUCA
B20: chr1:203709306:203709407:+|CDS|ENSG00000058668|msi1|total|mutant (ssRNA)
RNA: GGGAGUUCUACAGUCCGACGAUCUCCAGAGAAGGAGGGAGGCCUGCCUCGGCAGGUGGGCAACAAGACCGAGUGUGCUCUGCCCGGCUUUGUCACAGAUCUGAAGCAGGAUUAUCAGGCUGUGCGUAAUGAAGUGCCCGAGGACAACAGAGGAUUGAGCAUCA
B21: chr1:225789428:225789553:+|3pUTR|ENSG00000143742|unk|FALSE|unique (ssRNA)
RNA: GGGAGUUCUACAGUCCGACGAUCUUAGAGAAAGUGUUGGGACAGAAAGUACUUUAUGUAACUAAGUGGGCUGUUCAGAAGCUUAGAGGUCAUUUUUUGUAAUUUUCUUUUUAAUUACUUUAGAGAGCUAGGGAUGCAAAUGUUCAACAGAGGAUUGAGCAUCA
B22: chr22:27980698:27980799:-|3pUTR|ENSG00000100154|unk|total|mutant (ssRNA)
RNA: GGGAGUUCUACAGUCCGACGAUCUAACCAUUAAUUUAUUUUAUAAAGAAAGGAAAUGCUGAAAGUCGUAUCCGUACUGAGUUCCGUUGGAGAAUUCCGAUAAGUAAGUAUCUUUCCGGUAAUUCUAAAAUUAAAAUCCUACCCCAACAGAGGAUUGAGCAUCA

Biological target: T1, UNK ZnF1-6 (called full-length)
Experiment: nsRBNS (natural sequence RNA bind-n-seq); RBNS binding buffer (assumed for nsRBNS): 25 mM Tris pH 7.5, 150 mM KCl, 3 mM MgCl2, 0.01% Triton X-100, 500 ug/ml BSA, 20 U/ml SUPERase-In, 4 C; UNK is unkempt and MSI1 is Musashi-1; names of the RNAs are library labels; protein concentration not given here; high values mean tight binding

Question: How did the binding signal turn out when B1 was run?
Answer: 3.03 enrichment R

Question: How did the binding signal turn out when B2 was run?
Answer: 0.553 enrichment R

Question: How did the binding signal turn out when B3 was run?
Answer: 1.95 enrichment R

Question: Which binding signal does the source give for B4 here?
Answer: 1.26 enrichment R

Question: With B5 as the binder, how does the binding signal read?
Answer: 0.507 enrichment R

Question: B6 was tested. Which binding signal did it give?
Answer: 1.04 enrichment R

Question: B7 was tested. Which binding signal did it give?
Answer: 0.975 enrichment R

Question: With B8 as the binder, how does the binding signal read?
Answer: 32.9 enrichment R

Question: For B9, which binding signal is on record?
Answer: 1.2 enrichment R

Question: B10 was tested. Which binding signal did it give?
Answer: 4.11 enrichment R

Question: How did the binding signal turn out when B11 was run?
Answer: 66 enrichment R

Question: For B12, which binding signal is on record?
Answer: 53.1 enrichment R

Question: With B13 as the binder, how does the binding signal read?
Answer: 2.05 enrichment R

Question: Which binding signal does the source give for B14 here?
Answer: 10.6 enrichment R

Question: B15 was tested. Which binding signal did it give?
Answer: 1.71 enrichment R

Question: Which binding signal does the source give for B16 here?
Answer: 20.9 enrichment R

Question: How did the binding signal turn out when B17 was run?
Answer: 0.911 enrichment R

Question: For B18, which binding signal is on record?
Answer: 2.1 enrichment R

Question: How did the binding signal turn out when B19 was run?
Answer: 1.3 enrichment R

Question: How did the binding signal turn out when B20 was run?
Answer: 0.691 enrichment R

Question: How did the binding signal turn out when B21 was run?
Answer: 1.53 enrichment R

Question: How did the binding signal turn out when B22 was run?
Answer: 0.76 enrichment R
